These results are taken from PubChem BioAssay (EPA / NIEHS).

“And” between values parts separate entries of the source, which are not always exact repeats. Equal values may be shown once. Records with an inconclusive call do not appear. A structure can be active in one record and inactive in another. The source made the active and inactive calls. Rule for the calls, unless noted: active = hit-call score of the fitted dose curve at least 0.9, where 1 is the maximum; inactive = score below 0.9.

Assay [1] is described as follows: BSK_3C_Proliferation: Cell Proliferation Assessment in the BioMAP Diversity Plus: 3C Assay (AID 2283006).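 For AC50: potency may reflect either rise or fall in cell number versus DMSO.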 To be noted: primary human endothelial cells (HUVEC). A digest of the protocol: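 Subconfluent HUVEC (3C system) cultured with chemical; relative cell number read at 48 h by sulforhodamine B total-protein staining (0.1% SRB after 10% TCA fixation, 560 nm). Bidirectional fit relative to DMSO.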

The nature of assay [2]: CCTE_Shafer_MEA_acute_spike_number: CCTE's Neural Acute Assay for Total Number of Spikes, Shafer Lab (AID 2284008).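 Note: curve fitted for decrease in spike count so AC50 reflects inhibitors.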 A digest of the protocol: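 Cortical neurons from rat, matured to DIV 13 or 15 on microelectrode arrays, are recorded at 37 C before and during 40-min exposure to 0.03-40 uM compound. Wells need >/= 10 active electrodes.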
Assay [3] can be described thus: CCTE_Shafer_MEA_acute_firing_rate_mean: CCTE's Neural Acute Assay for Mean Firing Rate, Shafer Lab (AID 2284009).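 Note: analyzed for loss of signal so actives lower firing rate relative to DMSO.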 The essentials:
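Percent change in well-mean firing rate was derived from extracellular spikes detected at 8x rms noise (300-5000 Hz band-pass) before and after a 40-min compound exposure. Cultures were primary rat cortical neurons, tested at 0.03-40 uM.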

Assay [4] in a line: CCTE_Shafer_MEA_acute_burst_number: CCTE's Neural Acute Assay for Single-Electrode Bursts, Shafer Lab (AID 2284013). The essentials: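 Spontaneous network activity of primary rat cortical neurons was recorded extracellularly on microelectrode arrays at 37 C, with 40-min periods before and during exposure to 0.03-40 uM compound on DIV 13 or 15.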
A short description of assay [5]: CCTE_Shafer_MEA_acute_per_burst_spike_number_mean: CCTE's Neural Acute Assay for Average Number of Spikes Per Burst, Shafer Lab (AID 2284015).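 Note: hits are decreases in mean spikes per burst versus baseline.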 A digest of the protocol: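 Read-out: percent change in mean spikes per burst, each well's post-exposure 40-min recording versus its own 40-min baseline. Rat cortical cultures, DIV 13 or 15, compounds 0.03-40 uM; DMSO is negative control, loss-of-signal fitting.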

Read-out in assay [6]: Plasminogen activator inhibitor-1 (PAI1), SERPINE1 (gene 5054)
Put plainly: BSK_KF3CT_PAI1: BioMAP Diversity Plus: KF3CT Assay for Plasminogen activator inhibitor-1 (PAI1) Biomarker Activity (AID 2284252). The conditions noted are these: primary human keratinocytes with fibroblasts. A digest of the protocol: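 Human keratinocyte/foreskin fibroblast co-culture dosed for 24 h; PAI-1 measured by ELISA, fitted in positive direction against DMSO baseline. Parallel SRB total-protein staining (0.1% SRB, 560 nm) assesses overt cytotoxicity.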

Read-out in assay [7]: Intercellular Adhesion Molecule 1 (ICAM1), ICAM1 (gene 3383)
In words: BSK_BE3C_ICAM1: BioMAP Diversity Plus: BE3C Assay for Intercellular Adhesion Molecule 1 (ICAM1) Biomarker Activity (AID 2284278).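 Note: cell-surface ICAM-1 protein level quantified by ELISA.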 To be noted: primary human bronchial epithelial cells. A digest of the protocol:
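Primary human bronchial epithelial cells in BE3C system, 24 h after chemical dosing; cell-surface ICAM-1 measured by ELISA relative to DMSO. Parallel SRB staining (0.1% SRB after 10% TCA fixation, read at 560 nm) assessed cytotoxicity.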

Read-out in assay [8]: Interferon-inducible T-cell alpha chemoattractant (ITAC), CXCL11 (gene 6373)
Put plainly: BSK_BE3C_ITAC: BioMAP Diversity Plus: BE3C Assay for Interferon-inducible T-cell alpha chemoattractant (ITAC) Biomarker Activity (AID 2284279). The conditions noted are these: primary human bronchial epithelial cells. The essentials:
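BE3C cells (human primary bronchial epithelium), 24 h compound exposure, I-TAC by ELISA, DMSO = negative control/baseline, positive fitting direction.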

Read-out in assay [9]: Interleukin-8 (IL8), CXCL8 (gene 3576)
Put plainly: BSK_BE3C_IL8: BioMAP Diversity Plus: BE3C Assay for Interleukin-8 (IL8) Biomarker Activity (AID 2284280). To be noted: primary human bronchial epithelial cells. The essentials: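 IL-8 signal gain, normalised to DMSO vehicle, was scored after a 24 h chemical exposure of primary human bronchial epithelial cells, with detection by ELISA.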

Read-out in assay [10]: Epidermal growth factor receptor (EGFR), EGFR (gene 1956)
In words: BSK_BE3C_EGFR: BioMAP Diversity Plus: BE3C Assay for Epidermal growth factor receptor (EGFR) Biomarker Activity (AID 2284281). To be noted: primary human bronchial epithelial cells. A digest of the protocol: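 Compound is added to human bronchial epithelial cells, cells incubate 24 h, then EGFR is detected by ELISA. Values reflect positive-direction fitting relative to DMSO.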

Read-out in the next assay: KRT18 (gene 3875)
Put plainly: BSK_BE3C_Keratin818: BioMAP Diversity Plus: BE3C Assay for Keratin 818 Biomarker Activity (AID 2284282). The conditions noted are these: primary human bronchial epithelial cells. A digest of the protocol:
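Primary human bronchial epithelial cells treated 24 h; Keratin 8/18 quantified by ELISA, fit relative to DMSO. Cytotoxicity tracked in parallel cultures by sulforhodamine B total-protein staining.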

Read-out in assay [11]: Matrix Metallopeptidase 9 (MMP9), MMP9 (gene 4318)
Put plainly: BSK_BE3C_MMP9: BioMAP Diversity Plus: BE3C Assay for Matrix Metallopeptidase 9 (MMP9) Biomarker Activity (AID 2284283). To be noted: primary human bronchial epithelial cells. A digest of the protocol:
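Cells were dosed, incubated 24 h, then assayed for MMP-9 by ELISA; activity was fitted upward against DMSO. The system used human lung primary bronchial epithelial cells, with SRB total-protein staining run alongside for cytotoxicity.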

Read-out in assay [12]: Plasminogen activator inhibitor-1 (PAI1), SERPINE1 (gene 5054)
Put plainly: BSK_CASM3C_PAI1: BioMAP Diversity Plus: CASM3C Assay for Plasminogen activator inhibitor-1 (PAI1) Biomarker Activity (AID 2284284).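 Note: PAI-1 protein level measured by ELISA 24 h after dosing.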 The conditions noted are these: primary human coronary artery smooth muscle cells.

Read-out in assay [13]: TIMP metallopeptidase inhibitor 2 (TIMP2), TIMP2 (gene 7077)
Put plainly: BSK_hDFCGF_TIMP2: BioMAP Diversity Plus: hDFCGF Assay for TIMP metallopeptidase inhibitor 2 (TIMP2) Biomarker Activity (AID 2284289). The conditions noted are these: primary human foreskin fibroblasts. The essentials: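 Primary human foreskin fibroblasts in the hDFCGF system, dosed for 24 h; TIMP-2 level measured by ELISA, fitted in the positive direction against DMSO; cytotoxicity checked in parallel by sulforhodamine B total protein staining.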

Read-out in another assay: CD69, CD69 (gene 969)
Put plainly: BSK_LPS_CD69: BioMAP Diversity Plus: LPS Assay for CD69 Biomarker Activity (AID 2284303). The conditions noted are these: primary human HUVEC with PBMC. The essentials: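 Human umbilical vein endothelial cells co-cultured with PBMC under LPS stimulation, chemical exposure 24 h; cell-surface CD69 measured by ELISA and fitted in the positive direction versus DMSO.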

Assay [14] addresses Oxysterols receptor LXR-beta (Homo sapiens) (UniProt P55055). In words: ATG_LXRb_TRANS: Attagene TRANS-FACTORIAL HepG2 Assay for human Liver X Receptor beta (LXRb) (AID 2282981; active = hit-call score of the fitted dose curve at least 0.9, where 1 is the maximum). The conditions noted are these: HepG2 Attagene TRANS GAL4-LXRb reporter, mRNA. A digest of the protocol:
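Transient transfection HepG2 (multiplexed RTUs, GAL4-UAS); NR-Gal4 chimera; 24 h exposure; RNA → RT-PCR → 6-FAM primer extension → HpaI → CE; increase vs DMSO.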

Assay [15] concerns the target Hepatocyte nuclear factor 4-alpha (Homo sapiens) (UniProt P41235). In words: ATG_HNF4a_TRANS: Attagene TRANS-FACTORIAL HepG2 Assay for human Hepatocyte Nuclear Factor 4 alpha (HNF4a) (AID 2282982; active = hit-call score of the fitted dose curve at least 0.9, where 1 is the maximum). The conditions noted are these: HepG2 HNF4a transactivation reporter, mRNA readout. A digest of the protocol: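 Readout is fluorescent reporter-transcript fragments resolved by capillary electrophoresis after RT-PCR from HepG2 cells dosed for 24 h. Cells carried transfected GAL4-UAS reporter constructs measuring exogenous NR-GAL4 chimera activity; DMSO served as baseline.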

In assay [16] the target is human Retinoid X Receptor beta (RXRb), RXRB (gene 6257) (UniProt P28702). Put plainly: ATG_RXRb_TRANS: Attagene TRANS-FACTORIAL HepG2 Assay for human Retinoid X Receptor beta (RXRb) (AID 2283013; active = hit-call score of the fitted dose curve at least 0.9, where 1 is the maximum). A digest of the protocol:
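HepG2 cells were transiently transfected with multiplexed GAL4-UAS reporters and a chimeric RXRb-Gal4 construct, then exposed for 24 h. Reporter mRNA was quantified by RT-PCR, FAM labeling, HpaI digestion and capillary electrophoresis; gain of signal was scored against DMSO.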

Assay [17] in a line: ATG_M_06_TRANS: Attagene TRANS-FACTORIAL HepG2 Assay for M06 Transcription Factor (Internal Marker) (AID 2282983; active = hit-call score of the fitted dose curve at least 0.9, where 1 is the maximum;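 note: reporter transcript level by RT-PCR then capillary electrophoresis fluorescence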). The conditions noted are these: HepG2 Attagene TRANS M06 internal marker reporter. A digest of the protocol:
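Measured by capillary electrophoresis of fluorescently labelled RT-PCR products, this endpoint reflects reporter mRNA in HepG2 cells harbouring exogenous NR-GAL4 reporter constructs after 24 h exposure, with DMSO as baseline.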

Assay [18] in a line: ATG_GAL4_TRANS: Attagene TRANS-FACTORIAL HepG2 Assay for GAL4 (Internal Marker) (AID 2282976; active = hit-call score of the fitted dose curve at least 0.9, where 1 is the maximum). The conditions noted are these: HepG2 Attagene TRANS GAL4 internal marker reporter. The essentials: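 Fluorescence from capillary electrophoresis of labelled RT-PCR products quantifies reporter mRNA induction after 24 h dosing of HepG2 cells carrying transfected GAL4-UAS reporter transcription units. Vehicle DMSO serves as baseline.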

Hepatocyte nuclear factor 4-alpha (Homo sapiens), sequence (P41235 whole entry, looked up, the tested form may be a part): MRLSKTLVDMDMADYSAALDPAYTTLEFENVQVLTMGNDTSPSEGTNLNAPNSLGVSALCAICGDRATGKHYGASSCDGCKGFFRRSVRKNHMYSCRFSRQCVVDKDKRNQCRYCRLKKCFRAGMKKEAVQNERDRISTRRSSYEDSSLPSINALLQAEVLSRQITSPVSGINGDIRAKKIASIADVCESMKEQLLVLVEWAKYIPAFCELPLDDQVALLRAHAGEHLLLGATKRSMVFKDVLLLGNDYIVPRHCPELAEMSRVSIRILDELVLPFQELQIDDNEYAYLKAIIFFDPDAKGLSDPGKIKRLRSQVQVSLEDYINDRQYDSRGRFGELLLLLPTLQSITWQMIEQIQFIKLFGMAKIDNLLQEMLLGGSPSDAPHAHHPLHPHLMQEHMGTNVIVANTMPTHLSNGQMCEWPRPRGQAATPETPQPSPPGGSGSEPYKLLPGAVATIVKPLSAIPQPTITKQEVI
Oxysterols receptor LXR-beta (Homo sapiens), sequence (P55055 whole entry, looked up, the tested form may be a part): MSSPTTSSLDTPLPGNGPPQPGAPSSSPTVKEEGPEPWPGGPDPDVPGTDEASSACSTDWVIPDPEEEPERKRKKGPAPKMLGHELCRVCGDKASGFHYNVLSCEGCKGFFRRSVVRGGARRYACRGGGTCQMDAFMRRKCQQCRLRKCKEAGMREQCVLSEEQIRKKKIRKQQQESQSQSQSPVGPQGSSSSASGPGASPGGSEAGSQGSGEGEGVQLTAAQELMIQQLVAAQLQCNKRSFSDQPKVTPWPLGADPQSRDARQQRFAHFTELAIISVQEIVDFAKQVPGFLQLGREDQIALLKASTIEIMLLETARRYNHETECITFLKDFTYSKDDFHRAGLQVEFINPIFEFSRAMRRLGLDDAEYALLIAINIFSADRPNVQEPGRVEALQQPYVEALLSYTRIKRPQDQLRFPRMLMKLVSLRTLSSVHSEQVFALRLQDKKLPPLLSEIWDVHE
human Retinoid X Receptor beta (RXRb), RXRB (gene 6257), sequence (P28702 whole entry, looked up, the tested form may be a part): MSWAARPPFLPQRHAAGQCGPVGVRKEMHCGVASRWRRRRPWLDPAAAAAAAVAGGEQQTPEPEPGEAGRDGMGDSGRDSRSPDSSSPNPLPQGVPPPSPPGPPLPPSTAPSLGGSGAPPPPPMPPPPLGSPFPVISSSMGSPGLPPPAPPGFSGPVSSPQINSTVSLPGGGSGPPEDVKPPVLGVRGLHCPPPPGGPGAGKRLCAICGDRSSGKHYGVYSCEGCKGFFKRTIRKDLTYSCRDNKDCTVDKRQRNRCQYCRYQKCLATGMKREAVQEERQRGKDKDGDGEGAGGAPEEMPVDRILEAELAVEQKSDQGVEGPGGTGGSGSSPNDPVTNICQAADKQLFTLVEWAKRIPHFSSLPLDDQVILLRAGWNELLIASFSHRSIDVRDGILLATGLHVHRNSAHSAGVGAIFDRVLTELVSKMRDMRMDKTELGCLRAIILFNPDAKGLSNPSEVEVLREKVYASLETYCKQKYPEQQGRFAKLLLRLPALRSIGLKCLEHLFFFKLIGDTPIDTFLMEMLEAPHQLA

For the molecule `COc1ccc(C(=O)c2ccccc2O)c(O)c1`, the AC50 in assay [1] is 23600 nM (active); in assay [2], 21.5 nM (active); in assay [3], 5.33 nM (active); in assay [4] it was 3 nM (active); in assay [11], 10.2 µM (active) and 17.3 µM (active). Moreover, the outcome in assay [5], in assay [6], in assay [7], in [8], in assay [9] and in assay [10] was inactive. Further, the outcome was “inactive” in the assay with KRT18 (gene 3875); “inactive” in assay [12]; “inactive” in assay [13]; “inactive” with CD69, CD69 (gene 969).

Take `CCCCCC[C@@H](O)C/C=C\CCCCCCCC(=O)O`: the result in assay [14] and in assay [15] was inactive. Besides, in assay [16], the AC50 was 30900 nM (active).

Take `O=S(=O)(O)c1cccc2ccccc12`: the molecule was called inactive in assay [15].

For `CC(C)C1OCCN1CCOC(=O)NCCCCCCNC(=O)OCCN1CCOC1C(C)C` (configuration not stated), the result in assay [1], in assay [4], in assay [5], in assay [6], in assay [7] and in assay [8] was inactive. Further, the outcome (in assay [9]; in [10]; in the assay with KRT18 (gene 3875); in [11]; in [12]; in assay [13]) was inactive. Besides, the outcome in the assay with CD69, CD69 (gene 969) was inactive. Moreover, the AC50 in assay [2] and in assay [3] was 16.3 nM (active) throughout.

`C=CC(C)(CCC=C(C)C)OC(=O)c1ccccc1` (configuration not stated): in assay [17], the molecule was classed as inactive.

Regarding `CC(C)CC(=O)CC(C)C`, the molecule was called inactive in assay [18].

In the case of `CCCCCCOC(=O)CCCCCCCC(=O)OCCCCCC`, the call in assay [18], in assay [14], in [15], in assay [17] and in [16] was inactive.

On to `Cc1c(C(N)=O)cc([N+](=O)[O-])cc1[N+](=O)[O-]`, for which the outcome in assay [1], in assay [4], in [5], in assay [6], in assay [7] and in assay [9] was inactive. In addition, the outcome was “inactive” in [10]; “inactive” in the assay with KRT18 (gene 3875); “inactive” in [11]; “inactive” in assay [12]; “inactive” in assay [13]; “inactive” with CD69, CD69 (gene 969). In addition, the AC50 in assay [2] was 3 nM (active); in assay [3] it was 3.2 nM (active); in assay [8], 32.7 µM (active) and 30.5 µM (active); in assay [11], 15.4 µM (active).

As usually defined, the AC50 is the midpoint of the concentration-response curve, whichever way the signal moves.
